This is an account of results in PubChem BioAssay (NCATS).

For test [1], the target named is Lysosomal acid glucosylceramidase (Homo sapiens) (UniProt P04062). As to the kind of experiment: Glucocerebrosidase-p2 (AID 348; in the data active = potency below about 10 µM; note: potency is the fitted concentration of half-maximal effect). Conditions: purified GBA, blue fluorogenic substrate, 40 min. Summed up: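 Normal human glucocerebrosidase (0.2 nM) with blue fluorogenic substrate (80 uM final) in citrate/phosphate pH 5.9 with 10mM sodium taurocholate, 0.01% tween-20; 40 min RT, NaOH/glycine stop; fluorescence Ex 365/Em 440; AC50 from a titration from 0.6 nM upwards.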

The nature of test [2]: AP1 Signaling Pathway (AID 357).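 Note: ME-180 reporter cells stimulated with EGF at its EC50 level; % is set by controls: 0 for no effect and ±100 for the full control effect.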 Conditions: ME-180 AP-1-bla reporter, EGF-induced, beta-lactamase ratio, 5 h; at 7.69 µM (top of the series) unless noted. Summed up:
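A ratiometric CCF4 readout (405 nm excitation; 460 and 530 nm emission) quantified AP-1-driven beta-lactamase in ME-180 cells after 5 h with compound and EC50 EGF; AC50 values were derived for activators and inhibitors.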

Test [3] deals with Cytochrome P450 1A2 (Homo sapiens) (UniProt P05177). Briefly: p450-cyp1a2 (AID 410; calls by dose curve; note: potency is the fitted concentration of half-maximal effect;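 for activity change, negative = inhibition: -100% = full effect of reference inhibitor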). Conditions: recombinant CYP1A2, luciferin-ME demethylation, luminescence; series mostly up to 57 µM. In outline:
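O-Demethylation of luciferin 6' methyl ether by human CYP1A2 is monitored as luciferase luminescence. Substrate sits at Km (100uM); enzyme is 20nM. Values are scaled to 57 uM furafylline as maximal inhibition.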

The nature of test [4]: NFAT Signaling Pathway (AID 444).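 Note: carbachol stimulus at about its EC50 of 1 µM final; % is set by controls: 0 for no effect and ±100 for the full control effect.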 The settings on record: Jurkat NFAT-bla M1, carbachol, beta-lactamase ratio, 5 h; at 7.69 µM (top of the series) unless noted. In outline: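 Jurkat cells with NFAT-driven β-lactamase reporter and co-expressed M1 receptor, stimulated with carbachol (final 1 uM, ~EC50), compound titration, 5 h at 37 °C. CCF4 loaded 1 h at RT; 460/530 nm ratio gave %activity and AC50.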

Test [5] can be described thus: Stat Signaling Pathway (AID 446).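 Note: ME-180 cervical cancer cells given 40 pM IL-6 alongside compound; SIE-controlled beta-lactamase reporter measured as 460/530 nm FRET emission ratio; % is set by controls: 0 for no effect and ±100 for the full control effect.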 The settings on record: ME-180 (cervical carcinoma) SIE beta-lactamase reporter, IL-6 stimulated, 5 h; at 7.69 µM (top of the series) unless noted. In outline: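 Emission at 460 and 530 nm (excitation 405 nm) reports SIE-controlled beta-lactamase in ME-180 cells. Cells received compound with 40 pM IL-6 for 5 hrs at 37 C; data scaled between 300 pM IL-6 and 125 nM JAK-inhibitor controls.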

The target of test [6] is Glucocorticoid receptor (Homo sapiens) (UniProt P04150). As to the kind of experiment: GR-EFC Redistribution (AID 451; calls by dose curve; note: potency is the fitted concentration of half-maximal effect). Conditions: CHO-K1 GR-EFC translocation, beta-gal luminescence, 2 h. In outline:
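CHO-K1 cells expressing nuclear EA and GR-ED fragments of b-gal; compounds titrated up to 46 uM final, 2 h at 37 C. GR nuclear translocation read as complemented b-gal luminescence after 1 h RT detection.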

For test [7], the target named is Mitogen-activated protein kinase 10 (Mus musculus) (UniProt Q61831). Briefly: JNK3 AlphaScreen Assay (AID 530).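 Note: kinase came from lysate of stimulated human HepG2 cells; signal reports phosphorylation of biotinylated GST-cJun 1-79 at Ser73 with 10 µM ATP; % is set by controls: 0 for no effect and ±100 for the full control effect.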 The settings on record: JNK3 lysate, c-Jun phosphorylation; series mostly up to 57.1 µM. Summed up:
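Activity was read by AlphaScreen after JNK3-containing HepG2 lysate (cytokine pre-activated) phosphorylated biotinylated GST-cJun with 10 uM ATP at room temperature. Phospho-Ser73 cJun antibody with Protein-A acceptor beads provided detection.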
On the technique in general: In Alpha technology, singlet oxygen from a donor bead excites a nearby acceptor bead.

The target of test [8] is 3',5'-cyclic-AMP phosphodiesterase 4B (Homo sapiens) (UniProt Q07343). Briefly: qHTS Assay for Inhibitors of PDE-IV (AID 607; active = well fitted activation curve with a large enough effect in the main read-out, with a control signal flat, not every such curve was filed as active; note: % of control where 0% means no effect). The settings on record: HEK293 ACTOne CNG channel cells, membrane potential fluorescence; series mostly up to 22.9 µM. In outline: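 The readout is membrane depolarisation from a cAMP-sensing CNG channel, detected with a potential dye at ex 535/em 590. Cells were HEK293-derived (endogenous PDE-IV) at 1000 cells/well, titrated up to 22.9 uM final.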

Test [9] addresses Cytochrome P450 2D6 (Homo sapiens) (UniProt P10635). Briefly: qHTS Assay for Inhibitors and Substrates of Cytochrome P450 2D6 (AID 891; active = well fitted curve in the direction sought with a large enough effect; an effect the other way counts as inactive or inconclusive; note: nearly all actives have a fitted effect of over 60% in size; note: potency is the fitted concentration of half-maximal effect). The settings on record: recombinant CYP2D6, luciferin-ME EGE luminescence; series mostly up to 57.1 µM. Summed up: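 Luminescent read-out of luciferin formed by 5 nM human CYP2D6 demethylating 30 uM Luciferin-ME EGE (Km level) over 60 min at room temperature after NADPH regeneration addition. Data normalized to full inhibition by 1.43 uM quinidine.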
On the technique in general: Quantitative high-throughput screening tests each substance at several concentrations.

The nature of test [10]: qHTS Assay for Lipid Storage Modulators (AID 1519; calls by dose curve). Conditions: Drosophila S3 cells, BODIPY lipid droplet/cell ratio, laser cytometry, cells loaded with oleic acid; for activity change, negative = inhibition: at 57.5 µM (top of the series). In outline: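 Cells seeded at 5,000 per well were treated with compounds over a concentration series and loaded with oleic acid (400 uM, as added). Lipid droplet fluorescence (488 nm excitation, 500-530 nm channel) was read by laser-scanning cytometry and normalized to 20 uM Triacsin C.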

Test [11] is described as follows: Primary qHTS for small molecule stabilizers of the endoplasmic reticulum resident proteome: Secreted ER Calcium Modulated Protein (SERCaMP) assay (AID 1508630; active = well fitted curve in the direction sought with a large enough effect; an effect the other way counts as inactive or inconclusive; note: % is set by controls: 0 for no effect and ±100 for the full control effect). The settings on record: SH-SY5Y GLuc-SERCaMP (Gaussia luciferase released on ER calcium loss) secretion, thapsigargin, luminescence; series mostly up to 38.4 µM. In outline: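 The SH-SY5Y reporter protocol was run at 3 concentrations up to 38.3 uM (primary) or 11 concentrations (follow-up): 16 h compound, 100 nM thapsigargin for 4 h, then extracellular luciferase luminescence.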

Test [12] has as its target Cytochrome P450 3A4 (Homo sapiens) (UniProt P08684). As to the kind of experiment: qHTS Assay for Activators of Cytochrome P450 3A4 (AID 885; active = well fitted curve in the direction sought with a large enough effect; an effect the other way counts as inactive or inconclusive; note: nearly all actives have a fitted effect of over 65% in size; note: potency is the fitted concentration of half-maximal effect). The settings on record: recombinant CYP3A4, Luciferin-PPXE luminescence, 60 min; series mostly up to 57.1 µM. Summed up: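 Activators are scored by enhanced luminescence from CYP3A4 conversion of luciferin-PPXE (25uM, equal to KM) to luciferin, after 60 min at RT with an NADPH-regenerating system.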

The target is the same in test [13]. Briefly: qHTS Assay for Inhibitors and Substrates of Cytochrome P450 3A4 (AID 884; active = well fitted curve in the direction sought with a large enough effect; an effect the other way counts as inactive or inconclusive; note: potency is the fitted concentration of half-maximal effect; nearly all actives have a fitted effect of over 50% in size). The settings on record: recombinant CYP3A4, Luciferin-PPXE luminescence; series mostly up to 57.1 µM. Summed up: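 Luminescent readout of luciferin produced by CYP3A4 (20 nM) dealkylation of Luciferin-PPXE, 25 uM (its KM). NADPH-driven reaction ran 60 min at RT after 10 min compound preincubation; data scaled to 57 uM ketoconazole as 100% inhibition.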

Test [14] has as its target Cytochrome P450 2C19 (Homo sapiens) (UniProt P33261). As to the kind of experiment: qHTS Assay for Inhibitors and Substrates of Cytochrome P450 2C19 (AID 899; active = well fitted curve in the direction sought with a large enough effect; an effect the other way counts as inactive or inconclusive; note: potency is the fitted concentration of half-maximal effect; nearly all actives have a fitted effect of over 60% in size). Conditions: recombinant CYP2C19, luciferin-H EGE luminescence; series mostly up to 57.1 µM. In outline: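 Signal comes from luciferase acting on luciferin released by CYP2C19-mediated hydroxylation of Luciferin-H EGE, 10uM (KM). Assay mix: 5nM enzyme, 50mM KPO4; 60 min at 37C with NADPH regeneration. Data normalized against 57uM ketoconazole.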

The mark [15] stands for this setting: measured here: cell count channel max response.
The mark [16] stands for this setting: measured here: lipid channel max response.

Inconclusive results are not listed. Active and inactive are the calls of the source. Unless noted, calls come from the whole dose curve; as a rule, active = well fitted curve in either direction with a large enough effect (not every such curve was filed as active); inconclusive = small, poorly fitted or top-dose-only effect, or another doubt; inactive = flat fitted curve, though single readings scatter.

Glucocorticoid receptor (Homo sapiens), sequence (P04150 whole entry, looked up, the tested form may be a part): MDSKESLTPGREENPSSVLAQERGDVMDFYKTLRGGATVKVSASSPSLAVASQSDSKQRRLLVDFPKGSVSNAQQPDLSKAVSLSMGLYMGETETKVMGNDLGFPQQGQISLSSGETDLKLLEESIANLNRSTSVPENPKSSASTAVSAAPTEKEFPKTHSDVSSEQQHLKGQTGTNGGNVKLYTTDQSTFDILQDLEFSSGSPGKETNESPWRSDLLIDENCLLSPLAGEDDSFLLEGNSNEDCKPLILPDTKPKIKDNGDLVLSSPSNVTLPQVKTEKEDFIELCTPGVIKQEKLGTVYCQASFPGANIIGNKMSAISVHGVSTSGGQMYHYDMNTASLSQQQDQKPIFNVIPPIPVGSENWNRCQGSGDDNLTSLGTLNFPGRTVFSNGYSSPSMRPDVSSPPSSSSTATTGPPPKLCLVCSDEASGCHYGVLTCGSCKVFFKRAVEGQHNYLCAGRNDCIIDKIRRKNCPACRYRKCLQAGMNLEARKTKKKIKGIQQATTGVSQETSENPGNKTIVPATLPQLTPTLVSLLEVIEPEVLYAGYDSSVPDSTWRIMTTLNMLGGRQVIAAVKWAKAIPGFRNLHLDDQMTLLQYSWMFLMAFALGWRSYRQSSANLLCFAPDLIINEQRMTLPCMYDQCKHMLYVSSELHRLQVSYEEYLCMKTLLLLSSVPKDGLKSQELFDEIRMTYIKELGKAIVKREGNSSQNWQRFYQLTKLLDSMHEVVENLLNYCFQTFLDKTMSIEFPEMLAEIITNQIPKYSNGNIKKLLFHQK
Cytochrome P450 1A2 (Homo sapiens), sequence (P05177 whole entry, looked up): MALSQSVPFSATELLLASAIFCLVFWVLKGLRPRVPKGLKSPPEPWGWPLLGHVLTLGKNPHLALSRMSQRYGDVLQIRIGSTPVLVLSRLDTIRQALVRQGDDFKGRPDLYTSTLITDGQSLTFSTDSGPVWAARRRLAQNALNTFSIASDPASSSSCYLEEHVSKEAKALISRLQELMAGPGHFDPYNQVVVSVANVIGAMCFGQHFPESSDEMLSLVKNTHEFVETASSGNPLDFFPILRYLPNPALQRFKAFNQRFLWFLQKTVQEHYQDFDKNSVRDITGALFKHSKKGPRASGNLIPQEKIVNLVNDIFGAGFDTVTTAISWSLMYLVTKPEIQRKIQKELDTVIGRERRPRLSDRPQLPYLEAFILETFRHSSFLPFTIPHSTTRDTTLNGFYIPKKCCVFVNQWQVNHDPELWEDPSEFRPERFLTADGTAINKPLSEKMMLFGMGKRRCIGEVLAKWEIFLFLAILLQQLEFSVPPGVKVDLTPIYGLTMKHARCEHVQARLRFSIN
Cytochrome P450 3A4 (Homo sapiens), sequence (P08684 whole entry, looked up): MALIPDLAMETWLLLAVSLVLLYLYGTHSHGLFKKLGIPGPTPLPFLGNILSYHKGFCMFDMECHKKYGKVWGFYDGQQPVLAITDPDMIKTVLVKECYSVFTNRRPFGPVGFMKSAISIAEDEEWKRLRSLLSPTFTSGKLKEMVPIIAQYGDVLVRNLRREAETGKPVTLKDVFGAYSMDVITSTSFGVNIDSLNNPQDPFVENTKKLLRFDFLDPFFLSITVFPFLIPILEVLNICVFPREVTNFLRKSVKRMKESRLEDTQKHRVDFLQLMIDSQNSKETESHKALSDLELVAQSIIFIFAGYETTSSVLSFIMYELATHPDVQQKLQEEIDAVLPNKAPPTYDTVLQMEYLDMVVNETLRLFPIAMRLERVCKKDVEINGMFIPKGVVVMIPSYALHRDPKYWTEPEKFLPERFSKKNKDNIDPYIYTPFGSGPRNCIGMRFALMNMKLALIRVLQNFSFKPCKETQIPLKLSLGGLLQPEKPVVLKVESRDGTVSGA
3',5'-cyclic-AMP phosphodiesterase 4B (Homo sapiens), sequence (Q07343 whole entry, looked up): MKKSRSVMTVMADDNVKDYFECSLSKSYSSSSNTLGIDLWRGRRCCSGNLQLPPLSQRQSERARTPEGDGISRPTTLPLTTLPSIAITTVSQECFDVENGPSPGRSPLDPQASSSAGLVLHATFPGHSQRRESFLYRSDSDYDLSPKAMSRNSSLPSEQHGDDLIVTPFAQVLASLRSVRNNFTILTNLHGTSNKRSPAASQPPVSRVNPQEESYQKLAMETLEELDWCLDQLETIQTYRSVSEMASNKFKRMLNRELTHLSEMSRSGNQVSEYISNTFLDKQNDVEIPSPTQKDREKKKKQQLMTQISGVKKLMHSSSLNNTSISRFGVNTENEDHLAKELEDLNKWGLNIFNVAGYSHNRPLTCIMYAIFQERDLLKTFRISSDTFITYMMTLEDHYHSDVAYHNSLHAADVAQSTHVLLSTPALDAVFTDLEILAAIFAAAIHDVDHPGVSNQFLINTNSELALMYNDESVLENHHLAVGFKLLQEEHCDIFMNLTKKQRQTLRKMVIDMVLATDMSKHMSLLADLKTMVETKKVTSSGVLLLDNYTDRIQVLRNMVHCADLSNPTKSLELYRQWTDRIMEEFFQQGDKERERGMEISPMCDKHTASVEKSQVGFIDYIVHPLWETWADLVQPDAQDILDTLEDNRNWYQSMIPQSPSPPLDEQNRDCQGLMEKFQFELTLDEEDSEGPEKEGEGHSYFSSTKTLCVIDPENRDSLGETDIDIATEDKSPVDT
Lysosomal acid glucosylceramidase (Homo sapiens), sequence (P04062 whole entry, looked up): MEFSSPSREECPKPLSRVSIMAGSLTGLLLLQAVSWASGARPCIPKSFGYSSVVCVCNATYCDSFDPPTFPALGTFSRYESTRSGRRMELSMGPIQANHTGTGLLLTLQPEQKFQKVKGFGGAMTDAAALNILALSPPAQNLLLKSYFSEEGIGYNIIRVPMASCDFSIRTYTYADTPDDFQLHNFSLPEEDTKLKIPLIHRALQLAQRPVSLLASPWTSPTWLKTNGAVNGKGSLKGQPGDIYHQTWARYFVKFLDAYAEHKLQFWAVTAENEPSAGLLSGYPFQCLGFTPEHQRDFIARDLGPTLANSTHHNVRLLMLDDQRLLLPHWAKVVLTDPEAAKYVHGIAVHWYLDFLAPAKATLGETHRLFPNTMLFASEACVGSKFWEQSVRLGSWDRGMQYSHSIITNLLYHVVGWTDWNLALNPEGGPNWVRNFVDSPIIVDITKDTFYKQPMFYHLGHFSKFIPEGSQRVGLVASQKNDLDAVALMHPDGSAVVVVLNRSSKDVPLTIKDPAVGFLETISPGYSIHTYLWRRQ
Cytochrome P450 2D6 (Homo sapiens), sequence (P10635 whole entry, looked up): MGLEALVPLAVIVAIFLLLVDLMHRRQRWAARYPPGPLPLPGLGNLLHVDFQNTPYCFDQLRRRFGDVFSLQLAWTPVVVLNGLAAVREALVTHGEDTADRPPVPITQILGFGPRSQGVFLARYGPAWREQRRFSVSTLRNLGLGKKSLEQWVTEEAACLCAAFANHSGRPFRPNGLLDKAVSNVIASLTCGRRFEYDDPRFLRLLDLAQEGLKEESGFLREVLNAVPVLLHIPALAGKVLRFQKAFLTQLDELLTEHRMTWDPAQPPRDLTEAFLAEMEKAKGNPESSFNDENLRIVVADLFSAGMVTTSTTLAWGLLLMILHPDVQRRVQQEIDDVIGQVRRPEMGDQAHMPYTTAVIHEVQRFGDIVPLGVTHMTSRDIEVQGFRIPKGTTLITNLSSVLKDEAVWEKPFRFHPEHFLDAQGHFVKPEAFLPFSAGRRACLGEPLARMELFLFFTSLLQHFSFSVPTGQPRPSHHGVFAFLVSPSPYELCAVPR
Cytochrome P450 2C19 (Homo sapiens), sequence (P33261 whole entry, looked up): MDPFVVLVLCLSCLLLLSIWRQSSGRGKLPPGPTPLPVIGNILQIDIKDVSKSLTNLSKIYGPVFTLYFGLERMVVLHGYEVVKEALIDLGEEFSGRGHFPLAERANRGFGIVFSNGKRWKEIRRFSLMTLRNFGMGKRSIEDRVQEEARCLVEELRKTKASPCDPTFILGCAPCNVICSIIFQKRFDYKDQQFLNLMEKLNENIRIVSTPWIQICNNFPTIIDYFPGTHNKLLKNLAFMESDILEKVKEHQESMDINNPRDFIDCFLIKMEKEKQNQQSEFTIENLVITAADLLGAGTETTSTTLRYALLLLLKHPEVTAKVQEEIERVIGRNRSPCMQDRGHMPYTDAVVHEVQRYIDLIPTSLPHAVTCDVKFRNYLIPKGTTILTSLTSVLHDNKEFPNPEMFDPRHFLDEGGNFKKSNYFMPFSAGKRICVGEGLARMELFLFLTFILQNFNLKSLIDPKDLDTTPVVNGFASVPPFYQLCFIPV

For `COc1ccccc1CN1CC2(CCN(S(C)(=O)=O)CC2)C1`, the Potency in test [1] was > 11.4 µM (inactive); in test [6], > 46 µM (inactive). Moreover, the activity change, negative = inhibition was -11.2% (inactive) in test [2], -7.23% (inactive) in test [4] and 6.08% (inactive) in [10]. Further, the Potency entry in test [3], in test [8], in [9] and in test [11] was “inactive” each time. For the same compound, the activity, negative = inhibition in [5] was 4.21% (inactive). In [7], the compound was classed as inactive. The max response in [10] (setting [15]) is 11.6%; in [10] (setting [16]), 24%.
In the case of `O=C(c1ccncc1)N1CCC2(CC1)CCN(C(c1ccccc1)c1ccccc1)CC2`, the Potency is > 11.4 µM (inactive) in [1], 12.6 µM (active) in [3], > 46 µM (inactive) in test [6] and 3.16 µM (active) in test [9]. Also, the activity change, negative = inhibition in test [2] is -0.963% (inactive); in test [4], -18.3% (inactive); in [10], 2.53% (inactive). The activity, negative = inhibition in test [5] was 5% (inactive). Besides, the compound was classed as inactive in [7]. The Potency entry in test [8] and in test [11] was “inactive” in each case. The results for the max response in [10] (setting [15]) and in test [10] (setting [16]) were 0.243% and 4.49%, respectively.
For the compound `CS(=O)(=O)N1CCC2(CCCN(c3ccccn3)C2)CC1`, the Potency was > 11.4 µM (inactive) in test [1], 25.1 µM (active) in test [3] and > 46 µM (inactive) in test [6]. Further, the activity change, negative = inhibition in test [2] is -3.01% (inactive); in [4], 4.17% (inactive); in test [10], 2.39% (inactive). Moreover, the activity, negative = inhibition in [5] is 7.37% (inactive). The call in test [7] was inactive. Moreover, the Potency entry in test [8], in [12] and in [11] was “inactive” throughout. Besides, the max response stood at 5.95% in test [10] (setting [15]) and 15.6% in test [10] (setting [16]).
For the compound `CC(=O)N1CCC2(CC1)CN(C(c1ccccc1)c1ccccc1)C2`, the Potency in test [1] is > 11.4 µM (inactive); in test [6], > 46 µM (inactive); in test [12] it was 15.8 µM (active). In addition, the activity change, negative = inhibition in [2] is 14.1% (inactive); in test [4], -5.45% (inactive); in test [10] it was 1.46% (inactive). Besides, the Potency result in test [3], in [8] and in test [11] was “inactive” in each case. In test [5], the activity, negative = inhibition is -8.55% (inactive). The result in test [7] was inactive. The max response in test [10] (setting [15]) turned out to be 13.6%; in test [10] (setting [16]), 21%.
Consider `O=C(c1ccncc1)N1CCC[C@@]2(CCN(c3ccccn3)C2)C1`, for which the Potency in test [1] is > 11.4 µM (inactive); in [3], 20 µM (active); in test [6] it was > 46 µM (inactive); in test [13] it was 7.94 µM (active); in [14], 6.31 µM (active). The values for the activity change, negative = inhibition in test [2], in test [4] and in [10] were -20.6% (inactive), 6.17% (inactive) and 4.35% (inactive), respectively. For the same compound, the activity, negative = inhibition in test [5] was -0.0595% (inactive). Besides, in [7], the compound was called inactive. Further, the Potency entry in test [12] and in [11] was “inactive” throughout. The max response in test [10] (setting [15]) was found to be 14.4%; in [10] (setting [16]), 22.3%.
Take `O=C(c1cccc(F)c1)N1CCC2(CCCN(c3ncccn3)C2)CC1`: the Potency is > 11.4 µM (inactive) in [1], 25.1 µM (active) in test [3], > 46 µM (inactive) in [6] and 6.31 µM (active) in [14]. For the same compound, the activity change, negative = inhibition in test [2] is 4.38% (inactive); in test [4], -6.9% (inactive); in [10], 3.73% (inactive). In addition, the activity, negative = inhibition in [5] is -4.43% (inactive). For the same compound, the call in test [7] was inactive. Also, the values for the max response in test [10] (setting [15]) and in test [10] (setting [16]) were 1% and 9.03%, respectively. For the same compound, in [11], the Potency entry was “inactive”.
